In all, about 48,000 compounds went through this assay and about 13,000 (27%) showed an effect of 50% or more. The list shows a part of the results.

The assay relates to Wolbachia pipientis. The experiment in a line: Anti-Wolbachia Cell-Based Screen. Format: functional. More on the design: scale not given: in the data most compounds retested in dose-response had high values. The settings on record: 5 µM.
`CN1CCC(NN2CCN(C)CC2)CC1`: the “Percent Effect” value is 4.594%. Then `O=C(NC1CC(=O)N(C2Cc3ccccc3C2)C1)c1csnn1` (stereo not given), with -8.023%.

As for `Cc1nc(C2CCCN2CCCNS(C)(=O)=O)no1` (stereo not given), the “Percent Effect” value was found to be 5.107%. As for `CCOC(C)c1noc(CN2CCN(Cc3cccnc3)CC2)n1` (stereo not given), the “Percent Effect” value came to -3.385%. In the case of `COCCOCC(=O)Nc1cccc(CN(C)C(C)=O)c1`, the “Percent Effect” value is 3.065%. The figure for `COCCCNC(=O)Cc1cc(-c2ccc3c(c2)OCO3)on1` is 2.22%.

Consider `CC(C)(C)N1CCCN(C(=O)c2csc(S(N)(=O)=O)c2)CC1`, for which the “Percent Effect” value is given as 4.518%.

In the case of `Cc1cnn(CC2CCCCN2C(=O)c2ccccc2-n2cccn2)c1` (stereo not given), the “Percent Effect” value is listed as 109.2%. `Cn1ccnc1-c1ccccc1C(=O)N1CCc2c(nc(N)[nH]c2=O)C1`: the “Percent Effect” value was 1.911%. As to `CNC(=O)c1cn2cc(-c3ccccc3Cl)n(CC=C(C)C)c(=O)c2n1`, the “Percent Effect” value is listed as 16.22%. In the case of `CCc1cccc(C)c1NC(=O)c1ccccc1N(C)S(C)(=O)=O`, the “Percent Effect” value was determined as 89.09%. As for `Cc1cc(CN2CCN(S(C)(=O)=O)CC(C(=O)N(C)C)C2)no1` (stereo not given), the “Percent Effect” value came out at 130.4%. Consider `CCN(CC)C(=O)[C@@H]1C[C@H](N)CN1c1nnc(-c2ccccc2)s1`, for which the “Percent Effect” value was 5.055%. As for `COc1ccc(C)cc1NC(=O)Nc1cnc(N2CCCC2)nc1`, the “Percent Effect” value is 135.2%. `CCOCc1nc2c(c(NCc3cc(C)on3)n1)CCN(C(C)=O)CC2`: the “Percent Effect” value is -0.7778%. As to `CCOCCn1nc(C)cc1C(=O)N1CC[C@](C)(O)C(C)(C)C1`, the “Percent Effect” value was 2.862%. Take `CC(C(=O)Nc1ncccn1)N1CCC(n2ccnc2)CC1` (stereo not given): the “Percent Effect” value was -2.043%. The figure for `CCN(CC)C(=O)c1ccc(Cl)c(NC(=O)c2cc(C(C)C)on2)c1` is 105.3%.

In the case of `C=C(C)CN(CC)Cc1nc(C2CC2)no1`, the “Percent Effect” value is recorded as 1.764%. `Cc1cc(Cl)ccc1C(=O)N[C@H]1CN(S(C)(=O)=O)C[C@@H]1C1CC1`: the “Percent Effect” value is reported as 11.67%. For `Cc1nc(CN2C(=O)CC3(CCN(C(N)=O)CC3)c3ccccc32)cs1.O=C(O)C(F)(F)F`, the “Percent Effect” value amounted to -9.244%. Then `Cc1ccc(NCc2ncc(C(C)(C)C)o2)c(Cl)c1`, with -11.33%; and `CCc1cnc(N)nc1NCCn1cc(Cl)cn1`, with -1.568%. The figure for `CN(C)CC1(O)CCN(C(=O)Cc2ccc(Cl)c(Cl)c2)C1` (stereo not given) is -5.552%; for `CC(=O)N1C[C@H](NC(=O)c2ccnc(N)c2)[C@@H](C(C)C)C1` it is -4.113%. With `Cc1ccc2c(n1)N(CCn1cccn1)CCN(S(C)(=O)=O)C2.O=C(O)C(F)(F)F`, the “Percent Effect” value is given as 91.26%.

As to `CN1CCN(Cc2cnc3n2CCN(CCc2ccccc2)C3)CC1.O=C(O)C(F)(F)F.O=C(O)C(F)(F)F.O=C(O)C(F)(F)F`, the “Percent Effect” value is reported as 127%. For the compound `CC(C)OCCS(=O)(=O)NC1CCN(C2CCCC2)C1` (stereo not given), the “Percent Effect” value is reported as -4.658%.

With `Cc1ccc(C(=O)N2C[C@@H]3CN(S(C)(=O)=O)CCO[C@@H]3C2)o1`, the “Percent Effect” value was -11.28%.

Regarding `COc1ccccc1CC(=O)NS(C)(=O)=O`, the “Percent Effect” value was determined as -0.264%.

`CN(C)CCN1C[C@@H]2CN(C(=O)C3CC=CC3)C[C@@H]2C1=O`: the “Percent Effect” value is given as -2.917%. With `O=C(Cc1ccsc1)N1CCCC(c2n[nH]c3ncccc23)C1` (stereo not given), the “Percent Effect” value is given as 100.9%. Regarding `O=C1NCCN(CC2CC2)C12CCN(Cc1ccco1)CC2`, the “Percent Effect” value is on record as -5.362%. `CCCn1nc(C(=O)N2CCCC2c2noc(C)n2)ccc1=O` (stereo not given): the “Percent Effect” value is recorded as -9.694%. Take `O=C1CCCCN1CC(=O)N1CCCC(c2ccccc2)C1` (stereo not given): the “Percent Effect” value is reported as -3.382%. Take `CCS(=O)(=O)N(C)C1CCN(C(=O)c2ccc(Cl)cc2)CC1`: the “Percent Effect” value is -4.195%.

With `CC(Cn1cncn1)NC1CCN(Cc2cccc(O)c2)CC1` (stereo not given), the “Percent Effect” value came out at -16.09%. On to `CN(Cc1cn2c(n1)CN(C(=O)C1CCOCC1)CC2)Cc1ccco1`, for which the “Percent Effect” value is -9.912%. With `O=S1(=O)COCCN1CCCOc1ccc(F)cc1`, the “Percent Effect” value is recorded as 1.2%.

Regarding `Cc1cnn(CC2CN(c3ncnc4ccccc34)CCO2)c1` (stereo not given), the “Percent Effect” value worked out at -26.67%. As for `Fc1ccc(CNc2ccccc2Cn2cncn2)cc1`, the “Percent Effect” value is given as -15.58%. With `Cn1cc(C2CCCN2C(=O)c2ccc(Br)o2)cn1` (stereo not given), the “Percent Effect” value is on record as -1.087%. As for `CN(Cc1ccc(C#N)cc1)Cc1noc(C(C)(C)C)n1`, the “Percent Effect” value is given as 1.419%.

With `CN(C)C[C@H]1C[C@H](CO)CN(C(=O)c2cc(S(N)(=O)=O)ccc2F)C1`, the “Percent Effect” value is given as -6.33%. For the compound `COc1cc(CNCCC(N)=O)c2c(c1)CC(C)O2` (stereo not given), the “Percent Effect” value was 0.4704%. `COCCOCC(=O)N1C[C@H]2CC[C@@H]1CN(C1Cc3ccccc3C1)C2`: the “Percent Effect” value came to 11.56%. Turning to `CCOC(=O)c1ccc(CNC(=O)c2ccon2)o1`, the “Percent Effect” value is 45.33%.

With `CO[C@@H]1CCN(Cc2c(C)noc2C)[C@@H]2CN(Cc3ccco3)C[C@@H]21.O=C(O)C(F)(F)F.O=C(O)C(F)(F)F`, the “Percent Effect” value is reported as 102.8%. For `O=C(CCNC(=O)c1cccc(OC(F)F)c1)Nc1cccnc1`, the “Percent Effect” value came out at 104.3%. As for `CCC(C(=O)N(Cc1ccccn1)C1CCCCC1)n1cccn1` (stereo not given), the “Percent Effect” value is 5.317%. Then `COCCCN(Cc1cnc(-c2cccs2)nc1)C1CCN(C)CC1`, with 117%; and `Cc1[nH]c(=O)c(C#N)cc1C(=O)N1C[C@@H](CN2CCCC2)C[C@H](CO)C1`, with 10.61%; and `CC(Cc1cccc(F)c1)C(=O)NS(=O)(=O)c1ccc2c(c1)OCCO2` (stereo not given), with -30.67%.

For the compound `CCOc1cc(C(=O)O)cc(-c2ccccc2)c1OC`, the “Percent Effect” value is recorded as -26.33%. Take `CCn1nc(CC(C)C)cc1C(=O)N1CCN([C@H]2CCCC[C@@H]2O)CC1`: the “Percent Effect” value was 0.6704%. Then `CCOC(=O)[C@]12CCCN(Cc3nccs3)C[C@H]1CN(CCOC)C2.O=C(O)C(F)(F)F.O=C(O)C(F)(F)F`, with -1.05%; and `CN(Cc1ccc(-n2ccnc2)cc1)CC1CCCN1c1cccnn1` (stereo not given), with 126.9%; and `Cc1ccccc1CCC1CCCN(Cc2nnc(-c3ccco3)o2)C1` (stereo not given), with 85.71%. Regarding `COc1ccc(-c2nccn2C[C@@H]2CCCN3CCCC[C@H]23)cc1`, the “Percent Effect” value is given as -24.08%. Turning to `CCOc1ncnc2c1CCN(Cc1csc(C)n1)CC2.O=C(O)C(F)(F)F`, the “Percent Effect” value is 7.701%. Regarding `CC(=O)N1CCCC1c1cc(N2CCN(C3CCCC3)CC2)cc(C)n1` (stereo not given), the “Percent Effect” value amounted to 1.456%. Then `CC(CC(=O)N1CCN(c2cnccn2)CC1)c1ccc(F)cc1` (stereo not given), with 3.505%; and `COCc1nc(C(=O)NS(=O)(=O)c2ccc(F)c(F)c2)cs1`, with -13.23%; and `COc1cc(CNc2nc(C3CC3)no2)cc(OC)c1OC`, with 3.811%.

As to `Cn1cc(Cl)c(CN2CCn3nc(C(=O)N4CCCC4)cc3C2)n1`, the “Percent Effect” value was -5.174%. For `CCC(=O)N1CCC(c2nc(N3CCCC3)ncc2S(C)(=O)=O)CC1`, the “Percent Effect” value was determined as 99.88%.

Take `CC(C)N1CCC(CC(=O)N(C)CC(=O)c2ccc(O)cc2)CC1`: the “Percent Effect” value worked out at -41.3%. Consider `Cc1ccc(C2(CN3CCN(Cc4cnc(C)n4C)CC3)CC2)cc1.Cl`, for which the “Percent Effect” value is on record as 125%.

As for `O=C(CCCn1cncn1)NC1(c2cccc(Br)c2)CC1`, the “Percent Effect” value is -89.93%. For `COc1ccc(F)c(CN2CCCC(c3cc(O)nc(C)n3)C2)c1` (stereo not given), the “Percent Effect” value was 108.4%.

Turning to `CNC(=O)[C@H]1C[C@@H]2CN(C(=O)c3ccoc3)C[C@@H]2N1S(C)(=O)=O`, the “Percent Effect” value was 83.29%.

For the compound `CCc1nc(CN2CCCN(C(=O)C(C)n3cncn3)CC2)cs1` (stereo not given), the “Percent Effect” value was -3.687%. With `CCNC(=O)[C@@H]1CCCN1C1(C(=O)NC)CCC1.Cl`, the “Percent Effect” value is 0.1969%. Consider `CSCC[C@H](N)C(=O)NCc1cc2n(n1)CCCN(C1CCCCC1)C2`, for which the “Percent Effect” value is -4.094%. For the compound `CCCc1nc(C(=O)N2CCN(S(=O)(=O)CC)CC2)cs1`, the “Percent Effect” value is 13.9%. Consider `OCCN1CCC(Cc2nccs2)CC1`, for which the “Percent Effect” value is 98.4%.

`CCCS(=O)(=O)N1CCn2cc(CNc3ccccn3)nc2C1.O=C(O)C(F)(F)F`: the “Percent Effect” value was -1.498%. `CCc1nc(CN(C(C)=O)C2CCN(CCc3cnn(C)c3)C2)no1` (stereo not given): the “Percent Effect” value was -3.276%. The figure for `COCC(C)NC(=O)CN1CCC2(CC1)OCCO2` (stereo not given) is -2.993%. The figure for `CC(C)c1ccc(OCCC(=O)N(C)CC(N)=O)cc1` is 4.31%.

In the case of `COc1c(C2CCCN2Cc2cn3ccsc3n2)c(C)nn1C` (stereo not given), the “Percent Effect” value is listed as 3.624%. On to `CC(C)CN1CC(c2nc(-c3ccc(F)cc3)c[nH]2)CC1=O` (stereo not given), for which the “Percent Effect” value is recorded as -3.521%. In the case of `CSC(C)C(=O)NCCCc1cc(N)n(-c2ccccc2)n1` (stereo not given), the “Percent Effect” value is recorded as 6.591%. For the compound `CNc1cc(CCNC(=O)CC(C)C)nc(-c2ccccn2)n1`, the “Percent Effect” value stood at 101.5%. In the case of `CCc1noc(C)c1C(=O)N1C[C@H](NS(C)(=O)=O)[C@@H](C2CC2)C1`, the “Percent Effect” value is reported as 7.684%. Take `CNC(=O)CNC(=O)CC1C(=O)NCCN1Cc1ccccc1C` (stereo not given): the “Percent Effect” value is recorded as -0.8934%. Take `CC(C)c1nnc2n1CCN(C(=O)c1cccc(OCC(N)=O)c1)C2`: the “Percent Effect” value was -10.94%. As to `COc1cc(CNCc2c(C)nn(CC(C)C)c2N(C)C)ccn1`, the “Percent Effect” value is 90.35%. Consider `Cc1nn(C)c(Cl)c1C1CCCN1C(=O)c1cc(C2CC2)on1` (stereo not given), for which the “Percent Effect” value is 102.8%. As to `Cc1ccc(CC(=O)Nc2cc(C(C)C)n[nH]2)cn1`, the “Percent Effect” value is reported as 129.4%.

Take `CCN1C(=O)CCCC12CCCN(C(=O)c1ccncc1F)C2.O=C(O)C(F)(F)F` (stereo not given): the “Percent Effect” value is 112.1%. Then `CC(C)c1ocnc1C(=O)NC(c1nnc2n1CCNCC2)C(C)C` (stereo not given), with 15.04%; and `NC(=O)c1cc(C2CCCN(C(=O)CCc3ccsc3)C2)n[nH]1` (stereo not given), with -0.264%; and `CCOCC(=O)N1CCc2nc(C)nc(NC(C)C)c2CC1`, with 81.04%. The figure for `CC(C)c1noc(CCC(=O)NC(C)c2nnc3n2CCCCC3)n1` (stereo not given) is -3.569%; for `Cc1ccccc1S(=O)(=O)N1CCc2c(ncnc2N(C)C)C1` it is -0.5839%; for `O=C(NC[C@H]1OC[C@@H](NC2CCC2)[C@@H]1O)Nc1ccccc1` it is 27.93%. For the compound `Cc1ncsc1-c1nc(Cc2cccs2)nn1C1CCN(C)CC1`, the “Percent Effect” value is on record as -9.082%.

For `CC(NC(=O)CCc1cccs1)c1nnc2n1CCCCC2` (stereo not given), the “Percent Effect” value was 108.8%.

Regarding `O=C(CNC(=O)C1CC1)NCC(F)(F)F`, the “Percent Effect” value is -16.51%. On to `CN1CC[C@]2(CN(Cc3cccs3)C[C@H]2c2ccccc2)C1=O`, for which the “Percent Effect” value was -2.755%. In the case of `Cc1nn(C)c(C)c1CCn1cncc1-c1ccc2c(c1)CC(C)N2C.Cl` (stereo not given), the “Percent Effect” value was 101.8%. In the case of `CSc1nccc(N2CCC(NCCN3CCOCC3)CC2)n1`, the “Percent Effect” value was -2.784%. Regarding `CCn1ccc(NC(=O)c2cc(C)on2)n1`, the “Percent Effect” value turned out to be 120%. Turning to `CN(Cc1nnc(C2CC2)n1C)C1CCN(CCc2cccs2)C1` (stereo not given), the “Percent Effect” value is reported as 1.002%.
